Assay outcomes deposited in PubChem by several laboratories.
TWEAK-Fn14 inh: TWEAK-Fn14 signaling inhibition. TWEAK-stimulated Fn14 reporter cells, luciferase luminescence, 8 h. inhibition, % at 10 µM. actives 2% (n = 360,000); in the data active means inhibition above about 50%
EWS-Fli block: inhibitors of EWS/Fli oncoprotein transcriptional activity. actives 0.67% (n = 350,000). AID 651661. A673 NR0B1-luciferase reporter, viability-normalised. inhibition, % at 12.6 µM;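 active means mean inhibition of at least 50% after viability correction, with every replicate also passing that limit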;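 further: firefly luciferase signal divided by Alamar Blue viability fluorescence both relative to DMSO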
TROY NFkB inh: blocks TROY-dependent signaling in reporter cells; Q293 LMP1-TROYcd NF-kB luciferase reporter, 4 h; inhibition, % at 10 µM; actives 0.98% (n = 360,000); AID 1347056;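 active means compounds whose plate-normalised and pattern-corrected inhibition of the luciferase reporter signal at the single screening dose is 50% or more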
LGR2 antag: Drosophila LGR2 receptor signaling inhibition; HEK293 LGR2, CRE-luciferase, bursicon-stimulated, 4 h; inhibition, % at 9.99 µM; actives 0.35% (n = 380,000); AID 720647;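 active means drop in luminescence signal, shown as inhibition above about 50% in the replicate tests, limit read from the data, passing the limit was not always enough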;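 further: agonist challenge used bursicon conditioned medium at about half maximal strength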
KKLEB cytotox: CF airway cell cytotoxicity counter-screen. KKLEB CF airway cells viability, ATPlite luminescence, overnight; hits give low values; cells stimulated with P. aeruginosa culture filtrate. activity change (cytotoxicity), % at 5 µM. actives 0.36% (n = 360,000). AID 602141;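 active means corrected activity change at or below -50% at 5 µM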
CF NFkB inh: inhibitors of cystic fibrosis induced NF-kB; inhibition, % at 5 µM; KKLEB NF-kB-GFP reporter, PAF-induced, GFP fluorescence overnight; actives 0.86% (n = 360,000);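 active means at least 50% inhibition at 5 µM, scaled per plate between neutral and stimulator controls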;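 further: PAF is a Pseudomonas aeruginosa culture filtrate used as stimulus; plate controls were PAF-stimulated DMSO wells for no effect and unstimulated DMSO wells for full effect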
Numbers without * were called inactive; / = no result shown. Rows were chosen to be rich in hits. Some 2.6% of all compounds tested hit in one or more screens of this group.

SMILES | TWEAK-Fn14 inh | EWS-Fli block | TROY NFkB inh | LGR2 antag | KKLEB cytotox | CF NFkB inh
NNC(=O)c1ccc(CSc2cccc3cccnc23)cc1 | -29 | -3 | -13 | / | 8 | 9
O=C(Nc1ccc2c(c1)OCCO2)c1cc2sccc2n1Cc1ccccc1 | 53* | / | 24 | / | 4 | -1
Cc1c(C(=O)Nc2ccc(F)cc2)oc2ccc(S(=O)(=O)N3CC(C)CC(C)C3)cc12 (stereo not given) | 54* | 17 | 29 | 11 | -28 | 6
CC(C)CC#Cc1cnc2c(c1)C(=O)N([C@@H](C)CO)C[C@@H](C)[C@@H](CN(C)Cc1ccccc1F)O2 | / | -4 | / | 7 | / | /
Cn1c(=O)c2c(nc(NCc3ccco3)n2C/C=C/c2ccccc2)n(C)c1=O | 55* | / | 41 | / | 1 | 15
CCN1CCN(c2cc(C)c3cc(NC(=S)N4CC(C)CC(C)C4)ccc3n2)CC1 (stereo not given) | 14 | 12 | 54* | -11 | 8 | -14
Cc1ccc(-c2cnc(C3CC3)o2)cc1S(=O)(=O)Nc1ccccc1 | 28 | / | 12 | / | 7 | 20
O=C(Nc1ccc(-c2nc3ccccc3o2)cc1)c1ccc2c(c1)OCO2 | 1 | 4 | -31 | -23 | -8 | 10
CS(=O)(=O)c1ccc(Cl)c(NC(=O)CSc2nc3ccccc3c(=O)n2Cc2ccco2)c1 | -35 | 4 | -1 | -3 | -54* | 43
CCSc1ncc(Cl)c(C(=O)Nc2sc3c(c2C(=O)NCc2cccnc2)CCCC3)n1 | -62 | / | 6 | / | -54* | 44
Cc1c(C(=O)Nc2ccncc2)sc2nc(-c3ccccc3)cn12 | 68* | -38 | 28 | -15 | 7 | -18
N#Cc1cc2cc3c(cc2nc1SCC(=O)N1CCCC1)OCCO3 | 36 | / | 51* | / | 3 | 1
COC(=O)CNC(=O)CN1C(=O)N(c2ccccc2)C(N(O)C(=O)Nc2ccccc2)C1(C)C (stereo not given) | 81* | / | -9 | / | -18 | 10
COc1cc(-c2cnc3c(NC=O)cc(-c4ccccc4)cn23)cc(OC)c1OC | 19 | 59* | 24 | -48 | -9 | 43
COc1ccc(CC2=C(O)c3ccccc3C(=O)C2=O)cc1 | 33 | -6 | 17 | 8 | -9 | -3
CCC(=O)Nc1ccc2c(c1)C(=O)N(C)C[C@H](OC)[C@H](C)CN(C(=O)c1ccccc1F)[C@H](C)CO2 | / | -11 | / | -5 | / | /
Cc1noc(C)c1S(=O)(=O)Nc1ccc2c(c1)CC(=O)N([C@@H](C)CO)C[C@H](C)[C@H](CN(C)Cc1ccc(C(=O)O)cc1)O2 | / | -3 | / | 2 | / | /
CCCCOc1ccc(C(=O)C(CN2CCOCC2)c2ccccc2)cc1 (stereo not given) | 31 | / | 3 | / | -38 | -18
C[C@@H]1CN([C@@H](C)CO)S(=O)(=O)c2ccc(C#Cc3ccccc3F)cc2O[C@@H]1CN(C)CC1CCOCC1 | / | 20 | / | 29 | / | /
O=C(C[C@@H]1C[C@H]2c3cc(NC(=O)C4CCOCC4)ccc3O[C@H]2[C@@H](CO)O1)NCCc1ccccc1 | / | -4 | / | 1 | / | /
CO[C@H]1CN(C)C(=O)c2cc(NC(=O)CC(F)(F)F)ccc2OC[C@@H](C)N(C(=O)C2CCOCC2)C[C@@H]1C | / | / | / | -1 | / | /
O=C1C(=Cc2ccc(Cl)cc2)Cc2ccccc21 | -15 | -61 | -48 | -54 | / | /
O=C1c2ccccc2C(=O)c2c1oc(C(F)(F)F)c2C(=O)c1ccccc1 | 74* | / | 55* | / | -82* | 90*
Oc1ccccc1C=Nc1cccc2ccccc12 | 69* | 43 | 66* | 0 | -10 | -4
COc1ccc(-c2cc(=O)oc3cc(OCC(C)=O)ccc23)cc1 | -22 | -18 | -11 | -11 | -6 | 23
SMILES | TWEAK-Fn14 inh | EWS-Fli block | TROY NFkB inh | LGR2 antag | KKLEB cytotox | CF NFkB inh
O=[N+]([O-])c1cc(Cl)ccc1Oc1ccc(-c2nnco2)cc1 | 12 | 7 | 62* | -18 | 6 | 17
Cc1ccc(Cc2nc(-c3ccccn3)no2)cc1 | 27 | / | -22 | -3 | -2 | 9
COc1cccc(CN2C(=O)C(C)N(C(=O)c3c(F)cccc3F)c3ccccc32)c1 (stereo not given) | 74* | 20 | 38 | 6 | 5 | 6
C=CCn1cc(-c2ccc(Cl)cc2)cc(C#N)c1=O | -19 | / | -5 | -17 | -16 | -3
O=C(Nc1ccc(-c2nc3ccccc3o2)cc1)c1cccnc1 | 39 | / | 4 | / | 8 | -16
CCN(CC)S(=O)(=O)c1ccc(C(=O)Nc2ccc(Cc3ccncc3)cc2)cc1 | 58* | 13 | 38 | 21 | -2 | -1
